# PubChem BioAssay (Tox21)
# Where “and” joins values, the source holds several entries; their conditions need not be identical. Equal entries are not always repeated. Inconclusive results are not listed. Where a call stands in place of a potency, no number is given. The source holds several records for some structures; these can differ, active in one and inactive in another. Calls of active or inactive are those of the source. Unless noted, the call rests on the fitted dose curve; in most records, active means well fitted curve in the direction sought with a large enough effect in the repeat runs; inconclusive means weak or mixed curves; inactive means no such curve, though single readings can be large; an effect the other way counts as inactive or inconclusive.
# Experiments:
# [1] = qHTS assay to identify small molecule antagonists of the glucocorticoid receptor (GR) signaling pathway - cell viability counter screen (AID 720693); further: nearly all actives have a fitted effect of over 55% in size; further: potency means the concentration at half of the fitted maximal effect
# [2] = qHTS assay for identifying genotoxic compounds that show differential cytotoxicity against isogenic chicken DT40 cell lines with known DNA damage response pathways - Rev3 mutant cell line (AID 743014); further: nearly all actives have a fitted effect of over 55% in size; further: potency means the concentration at half of the fitted maximal effect
# [3] = qHTS assay for identifying genotoxic compounds that show differential cytotoxicity against isogenic chicken DT40 cell lines with known DNA damage response pathways - Rad54/Ku70 mutant cell line (AID 743015); further: nearly all actives have a fitted effect of over 60% in size; further: potency means the concentration at half of the fitted maximal effect
# [4] = qHTS assay to identify small molecule antagonists of the androgen receptor (AR) signaling pathway - cell viability counter screen (AID 743033; further: nearly all actives have a fitted effect of over 45% in size; further: potency means the concentration at half of the fitted maximal effect)
# [5] = molecular target: Androgen receptor (Homo sapiens) (UniProt P10275); assay: qHTS assay to identify small molecule antagonists of the androgen receptor (AR) signaling pathway (AID 743035; active means well fitted inhibition curve with a large enough effect in the signal ratio in the repeat runs, not every such curve was filed as active; the % refers to the signal ratio; further: potency means the concentration at half of the fitted maximal effect)
# Chain of Androgen receptor (Homo sapiens) (P10275 whole entry, looked up): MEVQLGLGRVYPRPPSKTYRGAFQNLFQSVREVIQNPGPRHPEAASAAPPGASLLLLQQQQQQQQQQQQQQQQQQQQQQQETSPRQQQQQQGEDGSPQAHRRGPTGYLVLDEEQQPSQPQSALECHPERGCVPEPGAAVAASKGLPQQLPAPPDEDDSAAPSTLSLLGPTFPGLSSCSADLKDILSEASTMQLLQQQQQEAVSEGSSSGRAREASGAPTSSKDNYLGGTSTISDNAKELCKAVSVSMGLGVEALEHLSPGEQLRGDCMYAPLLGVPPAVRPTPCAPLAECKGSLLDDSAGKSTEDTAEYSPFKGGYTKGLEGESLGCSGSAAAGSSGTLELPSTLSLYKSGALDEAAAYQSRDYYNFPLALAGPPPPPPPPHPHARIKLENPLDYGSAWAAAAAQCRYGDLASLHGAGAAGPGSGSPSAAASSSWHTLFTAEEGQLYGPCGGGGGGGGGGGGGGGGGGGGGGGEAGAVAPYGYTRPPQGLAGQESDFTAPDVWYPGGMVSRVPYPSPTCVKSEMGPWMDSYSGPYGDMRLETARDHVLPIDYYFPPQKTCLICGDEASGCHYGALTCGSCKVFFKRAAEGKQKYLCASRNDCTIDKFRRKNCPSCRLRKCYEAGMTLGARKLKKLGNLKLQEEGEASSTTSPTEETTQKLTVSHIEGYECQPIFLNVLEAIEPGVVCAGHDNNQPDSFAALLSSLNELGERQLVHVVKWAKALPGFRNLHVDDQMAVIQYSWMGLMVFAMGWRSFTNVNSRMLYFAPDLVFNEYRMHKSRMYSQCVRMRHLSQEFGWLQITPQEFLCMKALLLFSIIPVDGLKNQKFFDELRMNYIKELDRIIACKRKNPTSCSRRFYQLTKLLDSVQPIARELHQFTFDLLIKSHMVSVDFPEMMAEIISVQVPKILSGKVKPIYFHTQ
# Outline: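 HEK293 cells stably carrying UAS-beta-lactamase reporter, 2,000/well, given compounds plus R1881 agonist and incubated 16 h at 37C. LiveBLAzer B/G FRET substrate then added for 2 h at room temperature before fluorescence reading.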
# [6] = molecular target: Androgen receptor (Homo sapiens) (UniProt P10275); assay: qHTS assay to identify small molecule agonists of the androgen receptor (AR) signaling pathway (AID 743036; active means well fitted activation curve with a large enough effect in the signal ratio in the repeat runs, with a control signal flat, not every such curve was filed as active; the % refers to the signal ratio)
# Outline: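 Agonist activity was scored by beta-lactamase reporter fluorescence in stably transfected HEK293 cells exposed to compounds for 16 h at 37C and 5% CO2. Substrate loading took 2 h at room temperature.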
# [7] = molecular target: Androgen receptor (Homo sapiens) (UniProt P10275); assay: qHTS assay to identify small molecule agonists of the androgen receptor (AR) signaling pathway using the MDA cell line (AID 743040; further: nearly all actives have a fitted effect of over 20% in size); settings: MDA-kb2 AR-luc cells, MMTV luciferase, 16 h, stronger effect = higher value
# Outline: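 MDA-kb2 breast carcinoma cells carrying MMTV-luciferase (responsive to AR and GR), plated 5 h then treated 16 h with compounds at 37C, 0% CO2. Read-out was ONE-Glo luminescence after 30 min at room temperature.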
# [8] = qHTS assay to identify small molecule antagonists of the androgen receptor (AR) signaling pathway using the MDA cell line - cell viability counter screen (AID 743041; further: nearly all actives have a fitted effect of over 45% in size; further: potency means the concentration at half of the fitted maximal effect)
# Outline: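 MDA-kb2 AR-luc cells (MMTV-luciferase, AR/GR responsive) treated with compounds plus R1881 agonist for 16 h at 37C. CellTiter-Fluor added at 15.5 h; fluorescence read after 30 min in the same wells.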
# [9] = molecular target: Androgen receptor (Homo sapiens) (UniProt P10275); assay: qHTS assay to identify small molecule antagonists of the androgen receptor (AR) signaling pathway using the MDA cell line (AID 743042; further: nearly all actives have a fitted effect of over 55% in size; further: potency means the concentration at half of the fitted maximal effect)
# Outline: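 MDA-kb2 breast carcinoma cells carrying MMTV-luciferase (AR/GR responsive) were co-treated with compounds and the agonist R1881 for 16 h at 37C. Inhibition read as ONE-Glo luminescence; CellTiter-Fluor fluorescence measured in parallel for cytotoxicity.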
# [10] = qHTS assay for identifying genotoxic compounds that show differential cytotoxicity against isogenic chicken DT40 cell lines with known DNA damage response pathways - wild type cell line (AID 743012); further: nearly all actives have a fitted effect of over 60% in size; further: potency means the concentration at half of the fitted maximal effect
# Outline: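 Wild-type DT40 cells (300/well) exposed to compounds for 40 hours at 37 C/5% CO2. Viability read by CellTiter-Glo luminescence after 30 min at room temperature.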
SMILES,Potency [1],Potency [2],Potency [3],Potency [4],Potency [5],Potency [6],activity change ([7]; at 70.3 µM (top of the series)),activity change ([7]; at 95 µM (top of the series)),Potency [8],Potency [9],Potency [10]
CCC(=O)Nc1ccc(Cl)c(Cl)c1,inactive,inactive,inactive,inactive,22.3 µM (active) and 24.5 µM (active),inactive,-3.69% (inactive),-4.49% (inactive),inactive,48.6 µM (active),
CC(C)(c1ccc(OCC2CO2)cc1)c1ccc(OCC2CO2)cc1 (configuration not stated),inactive,2.47 µM (active) and 3.06 µM (active),,inactive,inactive,inactive,-0.897% (inactive),-0.522% (inactive),inactive,inactive,24.3 µM (active)
C[N+](C)(C)CC(=O)[O-],inactive,inactive,,inactive,,,,,inactive,,inactive
O=P(OCCCl)(OCCCl)OCCCl,inactive,inactive,inactive,inactive,,,,,inactive,,
ClC(Cl)(Cl)c1ccccc1,inactive,inactive,inactive,inactive,,,,,inactive,,inactive
ClCc1ccccn1,inactive,inactive,,inactive,,,,,inactive,,inactive
CCOS(=O)(=O)OCC,inactive,inactive and 54.5 µM (active),,inactive,,,,,inactive,,inactive
Nc1ccc2ccccc2c1,inactive,inactive and 68.6 µM (active),,inactive,,,,,inactive,,inactive
CC(O)CN(CC(C)O)CC(C)O (configuration not stated),inactive,inactive,inactive,inactive,,,,,inactive,,inactive
CCCCSP(=O)(SCCCC)SCCCC,inactive,inactive,,inactive,,,,,inactive,,61.1 µM (active)
CCCCOCCOC(C)=O,inactive,inactive,inactive,inactive,,,,,inactive,,inactive
CC(C)(c1ccccc1)c1ccc(O)c(C(C)(C)c2ccccc2)c1,21.7 µM (active) and 24.5 µM (active),15.2 µM (active) and 8.63 µM (active),,48.5 µM (active) and 49 µM (active),,,,,,,21.5 µM (active) and 9.69 µM (active)
CC[n+]1c(-c2ccccc2)c2cc(N)ccc2c2ccc(N)cc21,16.9 µM (active) and 19 µM (active) and 13.7 µM (active),376 nM (active) and 841 nM (active) and 96.4 nM (active),,12 µM (active) and 4.88 µM (active),,,,,13.3 µM (active) and 26.6 µM (active) and 30.5 µM (active),,211 nM (active) and 531 nM (active) and 171 nM (active)
C[C@]12CC[C@H]3[C@@H](CCC4=CC(=O)CC[C@@H]43)[C@@H]1CC[C@@H]2O,inactive,inactive,,inactive,,,,,inactive,,26.6 µM (active)
CC(C)(O)C(=O)Nc1ccc([N+](=O)[O-])c(C(F)(F)F)c1,inactive,49.5 µM (active) and 6.31 µM (active),19.7 µM (active) and 5.01 µM (active),,,,,,,,
COP(=S)(OC)Oc1ccc(S(=O)(=O)N(C)C)cc1,inactive,inactive and 24.3 µM (active),,inactive,inactive,inactive,-0.992% (inactive) and -9.46% (inactive),,inactive,inactive and 61.1 µM (active),19.3 µM (active)
CNC(=O)CSP(=S)(OC)OC,inactive,inactive,,inactive,,,,,inactive,,inactive
CCC[CH2][Sn]([Cl])([Cl])[CH2]CCC,6.24 µM (active) and 6.16 µM (active),276 nM (active) and 17.2 nM (active),,1.4 µM (active) and 389 nM (active),,,,,1.96 µM (active) and 2.73 µM (active),,438 nM (active) and 17.2 nM (active)
O=[N+]([O-])c1ccc(Nc2ccccc2)cc1,43.6 µM (active),54.9 µM (active) and 13.7 µM (active),30.9 µM (active) and 10.9 µM (active),38.9 µM (active),,,,,61.6 µM (active) and 61.1 µM (active),,15.4 µM (active)
O=C(O)CF,inactive,inactive,,inactive,,,,,inactive,,inactive
OCCOCCO,inactive,inactive,,inactive,,,,,inactive,,inactive
O=C(O)c1nn(Cc2ccc(Cl)cc2Cl)c2ccccc12,inactive,inactive,,inactive,inactive,,1.75% (inactive) and 0.87% (inactive),,inactive,inactive,inactive
CCOP(=O)(O)OCC (tested in a mixture with another compound),17.2 µM (active),inactive and 85.6 nM (active),,inactive and 17.2 µM (active),,,,,,,inactive and 96.1 nM (active)
CCCCCCCC[N+](C)(CCCCCCCC)CCCCCCCC,13.8 µM (active) and 5.5 µM (active) and 11 µM (active),433 nM (active) and 686 nM (active),,3.46 µM (active) and 872 nM (active) and 3.47 µM (active),,,,,17.2 µM (active) and 2.73 µM (active) and 15.4 µM (active),,768 nM (active) and 433 nM (active) and 306 nM (active)
ClCC(Cl)CCl,inactive,inactive,,inactive,,,,,inactive,,inactive
ClC(Cl)(Cl)Br,inactive,inactive,,inactive,,,,,inactive,,inactive
